For test [1], the system named is Plasmodium falciparum Sir2 (PF13_0152, Sir2A). Briefly: pfSir2 binders on small-molecule microarrays, primary screen, biochemical, small-molecule microarray, 635 nm fluorescence (AID 1098).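 Also: score merges spot fluorescence intensity with its signal-to-noise ratio.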 As to conditions: small-molecule microarray binding, fluorescence 635 nm; higher = more signal.
Test [2] in a line: small-molecule microarray binders of probe aDKK1, primary screen, biochemical, biotinylated probe, 635/667 nm fluorescence (AID 1099).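 Also: score merges 667nm spot fluorescence with signal to noise across triplicate slides; reference of the scale not given here.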 Conditions: higher = more signal.
Test [3] in a line: small-molecule microarray binders of probe aCHRDL2, primary screen, biochemical, biotinylated probe, 635/667 nm fluorescence (AID 1100). Conditions: higher = more signal.
Test [4] is described as follows: splicing luciferase reporter signal modulators, primary screen, spliceosome inhibition project, cell-based, HEK293, splice +/- reporter (AID 1101).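 Also: HEK293 cells carrying a splicing-competent luciferase reporter gene; test concentration not given here.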 As to conditions: luminescence, 24 h, higher = more signal, called active from +8 up or from −8 down. In general terms: In a reporter assay the amount or activity of a reporter protein is the signal.
Test [5] concerns the target Fibroblast growth factor 10 (Homo sapiens) (UniProt O15520). Put plainly: FGF10 binders on small-molecule microarrays, primary screen, biochemical, small-molecule microarray, 635 nm fluorescence (AID 1102). Conditions: FGF10 binding, fluorescence 635 nm, higher = more signal.
For test [6], the system named is glycogen synthase kinase-3 (GSK3A per assay name; protocol says GSK3B). Put plainly: GSK3 binders on small-molecule microarrays, primary screen, biochemical, small-molecule microarray, 635 nm fluorescence, GSK3A (AID 1103). Also: the record names both GSK3A and GSK3B. Conditions: small-molecule microarray binding, fluorescence 635 nm; higher = more signal.
The target of test [7] is Epidermal growth factor receptor (Homo sapiens) (UniProt P00533). Put plainly: EGFR binders on small-molecule microarrays, primary screen, biochemical, small-molecule microarray, 635 nm fluorescence (AID 1104).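 Also: score merges 667 nm emission intensity with spot signal to noise over triplicate slides.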 Conditions: EGFR binding, higher = more signal.
Test [8] has as its target Follistatin-related protein 3 (Homo sapiens) (UniProt O95633). Briefly: FSTL3 binders on small-molecule microarrays, primary screen, biochemical, small-molecule microarray, 635 nm fluorescence (AID 1105).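 Also: score merges emission near 667 nm and signal to noise per printed spot across three slides.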 As to conditions: FSTL3 binding, higher = more signal.
Test [9] has as its target Dickkopf-related protein 1 (Homo sapiens) (UniProt O94907). Put plainly: DKK1 binders on small-molecule microarrays, primary screen, biochemical, small-molecule microarray, 635 nm fluorescence scan (AID 1106).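 Also: score merges emission near 667 nm with signal to noise over three replicate slides.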 As to conditions: DKK1 binding, higher = more signal.
Test [10] has as its system Inhibin beta A chain (activin A). Put plainly: INHBA (activin A) binders on microarrays, primary screen, biochemical, small-molecule microarray, 635 nm fluorescence scan (AID 1107).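 Also: mouse activin A protein probed at 4.33 µg/mL on printed slides; score merges bound-protein fluorescence near 667 nm with spot signal-to-noise.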 Conditions: small-molecule microarray binding, higher = more signal.

The source made the active and inactive calls.

For 16 molecules, composite z-score and z-score results are on record in PubChem BioAssay.

Dickkopf-related protein 1 (Homo sapiens), sequence (O94907 whole entry, looked up): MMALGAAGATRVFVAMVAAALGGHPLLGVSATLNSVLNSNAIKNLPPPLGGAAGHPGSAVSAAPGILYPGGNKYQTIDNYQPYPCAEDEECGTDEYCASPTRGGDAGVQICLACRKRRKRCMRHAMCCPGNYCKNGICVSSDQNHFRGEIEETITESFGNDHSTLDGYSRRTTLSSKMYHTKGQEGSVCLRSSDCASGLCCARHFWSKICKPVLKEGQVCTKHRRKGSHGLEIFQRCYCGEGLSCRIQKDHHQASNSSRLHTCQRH
Epidermal growth factor receptor (Homo sapiens), sequence (P00533 whole entry, looked up): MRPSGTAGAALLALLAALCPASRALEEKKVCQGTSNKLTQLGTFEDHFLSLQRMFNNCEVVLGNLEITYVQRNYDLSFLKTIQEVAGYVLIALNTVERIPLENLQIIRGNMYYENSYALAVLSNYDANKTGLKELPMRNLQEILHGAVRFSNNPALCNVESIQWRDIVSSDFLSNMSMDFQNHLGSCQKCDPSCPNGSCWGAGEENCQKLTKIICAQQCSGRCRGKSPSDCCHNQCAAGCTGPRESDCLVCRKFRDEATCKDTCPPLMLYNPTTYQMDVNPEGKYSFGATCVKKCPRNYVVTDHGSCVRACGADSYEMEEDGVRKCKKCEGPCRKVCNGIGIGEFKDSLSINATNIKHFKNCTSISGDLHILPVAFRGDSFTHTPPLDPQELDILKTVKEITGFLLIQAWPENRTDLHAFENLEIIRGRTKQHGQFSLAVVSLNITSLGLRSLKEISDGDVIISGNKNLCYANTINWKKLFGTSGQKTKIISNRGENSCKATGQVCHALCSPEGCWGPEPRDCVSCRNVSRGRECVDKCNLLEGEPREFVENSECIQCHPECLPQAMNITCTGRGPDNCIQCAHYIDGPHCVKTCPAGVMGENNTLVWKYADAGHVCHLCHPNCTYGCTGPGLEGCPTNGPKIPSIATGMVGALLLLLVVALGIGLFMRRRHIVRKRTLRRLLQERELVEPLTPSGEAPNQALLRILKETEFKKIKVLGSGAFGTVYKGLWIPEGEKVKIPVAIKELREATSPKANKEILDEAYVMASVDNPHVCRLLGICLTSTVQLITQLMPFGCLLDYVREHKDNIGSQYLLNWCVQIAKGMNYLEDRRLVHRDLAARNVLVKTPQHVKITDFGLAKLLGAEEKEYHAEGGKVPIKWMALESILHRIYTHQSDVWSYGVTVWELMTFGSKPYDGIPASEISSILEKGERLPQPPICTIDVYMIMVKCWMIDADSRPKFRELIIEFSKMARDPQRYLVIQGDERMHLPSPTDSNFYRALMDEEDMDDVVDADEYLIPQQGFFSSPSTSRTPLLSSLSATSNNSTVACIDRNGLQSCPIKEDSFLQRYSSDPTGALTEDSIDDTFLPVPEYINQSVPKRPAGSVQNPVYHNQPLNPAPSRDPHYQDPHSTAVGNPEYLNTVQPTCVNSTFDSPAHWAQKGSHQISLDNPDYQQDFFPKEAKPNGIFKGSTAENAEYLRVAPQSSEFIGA
Follistatin-related protein 3 (Homo sapiens), sequence (O95633 whole entry, looked up): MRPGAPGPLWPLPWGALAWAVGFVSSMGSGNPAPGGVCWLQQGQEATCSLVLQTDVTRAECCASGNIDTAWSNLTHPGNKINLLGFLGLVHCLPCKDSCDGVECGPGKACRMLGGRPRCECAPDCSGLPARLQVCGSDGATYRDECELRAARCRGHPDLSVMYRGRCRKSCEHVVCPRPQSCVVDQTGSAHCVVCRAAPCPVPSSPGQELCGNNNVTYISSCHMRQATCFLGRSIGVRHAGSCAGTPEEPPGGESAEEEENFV
Fibroblast growth factor 10 (Homo sapiens), sequence (O15520 whole entry, looked up): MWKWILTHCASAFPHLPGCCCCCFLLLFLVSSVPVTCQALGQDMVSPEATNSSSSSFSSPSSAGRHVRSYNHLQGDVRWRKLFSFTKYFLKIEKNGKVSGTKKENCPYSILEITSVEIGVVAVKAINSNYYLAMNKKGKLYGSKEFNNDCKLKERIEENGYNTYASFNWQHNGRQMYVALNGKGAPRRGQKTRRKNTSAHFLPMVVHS

For the molecule `COC(=O)C(CC#Cc1ccc2c(c1)[C@]1(C(=O)N2)[C@H](C(=O)N2CCc3cc(OC)c(OC)cc3C2)[C@H]2C(=O)O[C@H](c3ccccc3)[C@H](c3ccccc3)N2[C@@H]1c1ccc(OCCO)cc1)C(=O)OC`, the composite z-score in test [1] stood at 1.08; in test [2] it was 0.0138; in test [3], 0.415; in test [5] it was 1.39; in test [6] it was 1.3; in test [7] it was 0.732. The composite z-score in test [8] is 0.94; in test [9], 0.544; in test [10], 0.614. In addition, in test [4], the z-score is -0.291 (inactive).

`COC(=O)[C@@]1(Cc2ccc(F)cc2)[C@@H]2[C@@H](CC(=O)[C@H]2CC(=O)C(=O)N2CCCC2)CN1C(=O)c1ccccc1`: the composite z-score was 1.16 in test [1]; 0.942 in [2]; 0.807 in [3]; 1.11 in test [5]; 1.3 in [6]; -0.121 in [7]. Further, the results for the composite z-score in test [8], in [9] and in test [10] were 1.02, -0.0822 and 0.85, respectively. Besides, the z-score in [4] was -0.98 (inactive).

Take `O=C1O[C@H](c2ccccc2)[C@H](c2ccccc2)N2[C@H]1[C@@H](C(=O)N1CCCCCCC1)[C@]1(C(=O)Nc3ccc(C#CCCO)cc31)[C@H]2c1ccc(OCCO)cc1`: the composite z-score was determined as 2.14 in test [1]; 2.78 in test [2]; 1.42 in test [3]; 1.65 in test [5]; 1.45 in [6]; 1.89 in test [7]. Moreover, the values for the composite z-score in [8], in test [9] and in test [10] were 1.66, 2.65 and 1.9, respectively. Moreover, in test [4], the z-score was -0.302 (inactive).

As to `COCCCNC(=O)[C@]1(Cc2ccccc2CN=[N+]=[N-])N=C(c2ccc(OCCCO)cc2)O[C@@H]1c1ccccc1CN=[N+]=[N-]`, the composite z-score in test [1] was 1.59; in test [2], 1.35; in [3] it was 1.25; in [5] it was 0.944; in test [6] it was 1.19; in [7] it was 0.119. Besides, the composite z-score in test [8] is 0.07; in [9], -0.214; in [10] it was 0.413. The z-score in test [4] was 0.438 (inactive).

With `COC(=O)[C@@]1(Cc2ccccc2)[C@H]2c3cc(C(=O)N(C)C)n(Cc4ccc(O)c(OC)c4)c3C[C@H]2CN1C(=O)c1ccccc1`, the composite z-score in test [1] is 1.37; in test [2] it was 0.722; in test [3], 0.295; in test [5], -0.27; in [6], 0.255; in test [7] it was -0.34. Further, the values for the composite z-score in test [8], in test [9] and in test [10] were 0.764, -0.65 and 0.637, respectively. The z-score in test [4] is -6.3 (inactive).

On to `CN1C(=O)C2C=CC(C(O)c3cccc4ccccc34)N(NC(=O)OC(C)(C)C)C2C1=O` (stereo not given), for which the composite z-score was 1.37 in test [1]; 1.33 in test [2]; 1.43 in test [3]; 0.373 in test [5]; 1.03 in test [6]; -0.0459 in test [7]. Besides, the results for the composite z-score in test [8], in [9] and in [10] were 0.85, -0.123 and 0.844, respectively. The z-score in test [4] was 2.35 (inactive).

For `COC(=O)c1ccc(OC)c(/C=C\CC(CCc2ccccc2)OC(=O)c2ccncc2)c1` (stereo not given), the composite z-score in test [1] was -0.734; in test [2] it was -0.264; in [3] it was 0.705; in [5] it was 0.253; in test [6] it was -0.453; in [7] it was 0.651. Moreover, the composite z-score in test [8] came out at 1.37; in test [9] it was 0.697; in [10], 1.81. The z-score in test [4] was -0.387 (inactive).

As for `CN(C)CCCC[C@@H]1NC(=O)[C@H]2C[C@@H](C(=O)NCCCCCCNC(=O)CS)[C@@H](c3ccc(O)cc3)N2C1=O`, the composite z-score in [1] was 1.74; in [2], -0.172; in [3], 0.314; in test [5] it was -0.31; in test [6], -0.323; in test [7], 0.0264. Besides, the composite z-score in test [8] is 1.27; in [9], -0.17; in [10], 0.947. Moreover, the z-score in test [4] is -0.296 (inactive).

In the case of `Cc1cc(C)c(C(O)C2C=CC3C(=O)N(c4ccccc4)C(=O)C3N2Nc2ccc([N+](=O)[O-])cc2)c(C)c1` (stereo not given), the composite z-score came out at 1.55 in test [1]; 0.74 in [2]; 0.911 in [3]; 0.693 in [5]; 1.3 in test [6]; 0.326 in test [7]. Besides, the figures for the composite z-score in [8], in test [9] and in [10] were 1.45, 0.275 and 0.471, respectively. In [4], the z-score was 0.311 (inactive).

For the molecule `CC[C@@H]1[C@@H]2C3C(=O)N(CC)C(=O)C3CC(=O)[C@@H]2[C@H](c2ccc(C)cc2)N1S(=O)(=O)c1ccc(C)cc1` (stereo not given in full), the composite z-score in test [1] came out at 0.426; in test [2] it was 0.384; in test [3] it was 0.246; in test [5] it was 0.859; in test [6], 1.31; in test [7], 0.174. Further, the composite z-score stood at 0.748 in test [8], 0.238 in [9] and 0.241 in [10]. Besides, the z-score in test [4] is -1.52 (inactive).

Regarding `C=CCC(OC(C)=O)[C@@H]1[C@@H](N(Cc2cccc3ccccc23)C(=O)c2ccc(C)cc2)c2cc(OCCCO)ccc2N1C(=O)c1ccc2ccccc2c1` (stereo not given in full), the composite z-score is -0.269 in test [1]; -0.259 in [2]; 0.281 in test [3]; 0.11 in test [5]; 0.0882 in test [6]; 0.286 in test [7]. For the same molecule, the composite z-score was found to be 0.421 in test [8], 0.181 in [9] and 1.08 in [10]. For the same molecule, the z-score in test [4] is -1.86 (inactive).

As to `CCOC(=O)C1=CC[C@@H](c2ccccc2)N(S(=O)(=O)c2ccc(C)cc2)[C@H]1C=C(C)C`, the composite z-score in test [1] was determined as 0.625; in [2], 0.367; in test [3] it was 0.688; in [5] it was 1.02; in test [6], 0.604; in test [7], 1.01. In addition, the composite z-score in test [8] is 1.38; in test [9], 0.226; in [10], 1.11. In test [4], the z-score is -0.925 (inactive).

For `C=CC[C@@]1(C(=O)NCC(O)CO)N=C(c2ccc(OCCCO)cc2)O[C@@H]1c1ccccc1` (stereo not given in full), the composite z-score in test [1] was 1.46; in test [2], 1.24; in test [3] it was 1.34; in [5], 1.47; in [6] it was 0.0168; in [7], -0.829. Besides, the composite z-score in test [8] was -0.29; in test [9], -0.135; in [10], 0.505. Besides, the z-score in [4] is -0.195 (inactive).

Consider `COc1ccc([Si](C)(C)[C@@H]2[C@@H](CC(=O)N(CCO)Cc3ccccc3)O[C@]3(C(=O)N(Cc4ccc(N5CCOC5=O)cc4)c4ccccc43)[C@H]2C)cc1`, for which the composite z-score in [1] worked out at 0.851; in test [2], 0.232; in [3], 0.0947; in [5], 0.472; in test [6], 0.218; in [7] it was 0.467. Also, the figures for the composite z-score in test [8], in test [9] and in test [10] were 1.09, 0.71 and 0.529, respectively. The z-score in test [4] is 0.24 (inactive).

On to `CCCN1C(=O)[C@@]2(Cc3ccccc3)N=C(c3ccc(OCCCO)cc3)O[C@H]2c2ccccc21`, for which the composite z-score in [1] stood at 1.61; in [2], 0.0149; in [3], 0.707; in [5] it was 0.926; in test [6], 1.14; in test [7], 0.234. Also, the composite z-score in test [8] was 0.63; in test [9], -0.234; in test [10] it was 1.14. Besides, the z-score in test [4] is -0.872 (inactive).

For `CCCC=C(CCC)[C@@H](NS(=O)(=O)c1cccc2cccnc12)c1ccc(C(=O)OC)cc1`, the composite z-score came out at 0.817 in test [1]; 2.53 in [2]; 1.46 in test [3]; 1.58 in [5]; 0.0656 in test [6]; 1.8 in [7]. For the same molecule, the composite z-score in test [8] is 1.24; in test [9] it was 0.726; in test [10], 0.948. The z-score in test [4] is -0.355 (inactive).
